Experimental data reported in PubChem BioAssay.
Entries with a potency or affinity are not part of this list. Records with an inconclusive call do not appear. Activity calls are given as the source filed them.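 Rule for the calls, unless noted: active = a fitted half-maximal concentration no higher than twice the top valid tested dose, with signal falling as cells die; inconclusive = flat curve between -70% and -30%, or poor fit; inactive = the rest, including signal rising instead of falling.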

Tests used:
[1] = fungal growth arrest, C. neoformans – Alamar Blue, cherry-picks, dose response (AID 686998;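 active = falling signal with fitted half-maximal potency no higher than twice the top valid tested dose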)
[2] = C. neoformans lysis by adenylate kinase leakage – AK release luminescence, cherry-picks, dose response (AID 687000;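 active = fitted dose curve reaches 40% lysis signal rise at or below the highest valid concentration tested for that sample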;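 note: luminescent detection of adenylate kinase leaking from lysed yeast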)
[3] = viability loss in HepG2 hepatoma cells – cell-based, cherry-picks, set 2, cytotoxicity control, dose response (AID 687002;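 active = a dose-response fit showing signal loss, with half-maximal concentration no higher than twice the top tested dose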)
[4] = viability loss in HeLa cells – cell-based, ATP luminescence, cherry-pick samples, cytotoxicity control, dose response (AID 687004)

Measured: outcome

C[C@@H]1CCCCO[C@@H](CN(C)S(=O)(=O)c2cccs2)[C@H](C)CN([C@@H](C)CO)C(=O)c2cc(NC(=O)CCC(F)(F)F)ccc2O1
inactive: all assays above

CO[C@@H]1CN(C)C(=O)c2cc(NS(=O)(=O)C3CCCCC3)ccc2OC[C@H](C)NC[C@@H]1C
inactive: all assays above

COc1ccccc1CNC(=O)C[C@@H]1C[C@@H]2c3cc(NC(=O)Nc4ccccc4F)ccc3O[C@@H]2[C@H](CO)O1
inactive: all assays above

CO[C@H]1CN(C)C(=O)c2cc(NC(=O)c3ccccc3F)ccc2OC[C@H](C)N(C(C)=O)C[C@H]1C
inactive: all assays above

COc1ccc(NC(=O)N(C)C[C@H]2OCc3ccccc3-c3c(n(C)c4ccccc34)C(=O)N([C@H](C)CO)C[C@@H]2C)cc1
inactive: all assays above

CC(C)NC(=O)Nc1ccc2c(c1)C(=O)N([C@@H](C)CO)C[C@@H](C)[C@@H](CN(C)S(=O)(=O)c1ccc(Cl)cc1)OCCCC[C@@H](C)O2
inactive: all assays above

CCC(C)(C(=O)NC1CCCCC1)N(C(=O)C1CCC(=O)N1)c1ccc(C)cc1 (stereo not given)
inactive: all assays above

CNC[C@@H]1Oc2c(NS(=O)(=O)c3cccs3)cccc2C(=O)N([C@@H](C)CO)C[C@H]1C
inactive: all assays above

C[C@H](CO)N1C[C@H](C)[C@H](CN(C)C(=O)Nc2cccc(F)c2)Oc2ncc(C#CCN(C)C)cc2C1=O
inactive: all assays above

O=C(C[C@@H]1CC[C@H]2[C@@H](COC[C@@H](O)CN2Cc2ccc(Cl)cc2)O1)NCc1cccc(F)c1
inactive: all assays above

N#Cc1ccc(C23CC4(C2)[C@H](CN(Cc2ccc(-c5ccccc5)cc2)[C@@H]4c2ccccc2)C3c2ccc(C(F)(F)F)cc2)cc1 (stereo not given in full)
inactive: all assays above

COc1ccc(-c2cnc3c(c2)C(=O)N([C@@H](C)CO)C[C@H](C)[C@@H](CN(C)S(C)(=O)=O)O3)cc1
inactive: all assays above

COc1ccc(NC(=O)Nc2ccc3c(c2)C(=O)N([C@H](C)CO)C[C@@H](C)[C@@H](CN(C)S(=O)(=O)c2ccc(Cl)cc2)OCCCC[C@H](C)O3)cc1
inactive: all assays above

C[C@@H]1CN([C@@H](C)CO)C(=O)c2cccc(N(C)C)c2O[C@H]1CN(C)C(=O)Nc1ccc(C(F)(F)F)cc1
inactive: all assays above

CCS(=O)(=O)N1CCCCN2[C@H](C1)[C@@H](c1ccc(-c3ccc(C#N)cc3)cc1)[C@@H]2CO
inactive: all assays above

Cc1noc(C)c1S(=O)(=O)N(C)C[C@@H]1OCCCC[C@@H](C)Oc2ccc(NC(=O)CCCCCC(=O)Nc3ccccc3N)cc2C(=O)N([C@H](C)CO)C[C@@H]1C
inactive: all assays above

COc1ccccc1CNC(=O)COc1ccc2c(c1)CCC2
inactive: all assays above

Cc1ccc(C)c(NC(=O)C2(C)CCCN2C(=O)C(C)C)c1 (stereo not given)
inactive: all assays above

CC(C)NC(=O)N(C)C[C@@H]1OCCCC[C@@H](C)Oc2ccc(NC(=O)c3ccccc3)cc2C(=O)N([C@H](C)CO)C[C@H]1C
inactive: all assays above

O=C(C[C@@H]1CC[C@H]2[C@@H](COC[C@H](O)CN2Cc2cccc(C(F)(F)F)c2)O1)NCc1ccccc1
inactive: all assays above

O=C(c1cccc(F)c1)N1C[C@@H]2[C@H](c3ccccc31)[C@H](CO)N2Cc1cocn1
inactive: all assays above

CC(=O)NC[C@@H]1[C@@H](c2ccc(C3=CCCC3)cc2)[C@@H](CO)N1C(=O)NC(C)C
inactive: all assays above

O=C(C[C@H]1CC[C@@H](NC(=O)c2ccc3c(c2)OCO3)[C@@H](CO)O1)NCc1ccc(F)cc1
inactive: all assays above

COc1ccccc1C(=O)Nc1ccc2c(c1)C(=O)N(C)C[C@@H](OC)[C@H](C)CN(C)[C@@H](C)CO2
inactive: all assays above

O=C(c1ccco1)N1N=C(c2cccs2)CC1c1ccccc1O (stereo not given)
inactive: all assays above

O=C(NCCc1ccccc1)[C@H]1[C@H](CO)[C@H]2Cn3c(cccc3=O)[C@@H]1N2C(=O)C1CCC1
inactive: all assays above

Cc1cccc(C)c1NC(=O)C(CCc1ccccc1)N1CCN(C)CC1 (stereo not given)
inactive: all assays above

C[C@H]1CN([C@@H](C)CO)C(=O)c2cc(NC(=O)CCN3CCOCC3)ccc2O[C@@H]1CN(C)Cc1ccc(C(=O)O)cc1
inactive: all assays above

Cc1ccc(OCC(=O)NCc2ccccc2)cc1
inactive: all assays above

O=C(C[C@H]1CC[C@@H]2[C@H](COC[C@@H](O)CN2Cc2cccc(C(F)(F)F)c2)O1)NCc1ccc(Cl)cc1
inactive: all assays above

C[C@H]1CCCCO[C@H](CN(C)S(=O)(=O)c2ccc(Cl)cc2)[C@@H](C)CN([C@@H](C)CO)C(=O)c2cc(NS(=O)(=O)c3cccs3)ccc2O1
inactive: all assays above

CO[C@H]1CN(C)C(=O)c2ccc(NC(C)=O)cc2OC[C@H](C)N(C(=O)c2ccncc2)C[C@@H]1C
inactive: all assays above

O=C(CSc1ncnc2c1cnn2-c1ccccc1)NC1CCS(=O)(=O)C1 (stereo not given)
inactive: all assays above

COc1ccccc1CNC(=O)C[C@@H]1CC[C@@H]2[C@H](COc3ccc(NC(C)=O)cc3C(=O)N2C)O1
inactive: all assays above

C[C@H]1CN([C@@H](C)CO)C(=O)c2cc(-c3cncnc3)cnc2O[C@H]1CN(C)C(=O)c1ccccc1F
inactive: all assays above

CN(C)C(=O)c1ccc(-c2ccc([C@H]3[C@H]4CN(CCC(F)(F)F)CCCCN4[C@H]3CO)cc2)cc1
inactive: all assays above

Cc1ccc(N(C(=O)C2CCC(=O)N2)C2(C(=O)NC3CCCCC3)CCCCC2)cc1 (stereo not given)
inactive: all assays above

CCOc1cc(/C=N/NC(=O)CCCC(=O)NC2CCCCC2)ccc1O
inactive: all assays above

CC(C)NC(=O)Nc1ccc2c(c1)C(=O)N([C@@H](C)CO)C[C@H](C)[C@@H](CN(C)C(=O)CCC(F)(F)F)OCCCC[C@H](C)O2
inactive: all assays above

C/C=C/c1ccc([C@H]2[C@@H](CO)N(C(=O)CC)[C@@H]2CNC(=O)C2CC2)cc1
inactive: all assays above

COCC(=O)NC[C@H]1N[C@H](CO)[C@@H]1c1ccc(C2=CCCC2)cc1
inactive: all assays above

Cc1cc(C(=O)Nc2cccc3c2O[C@H](CN(C)S(=O)(=O)c2ccccc2)[C@H](C)CN([C@H](C)CO)C3=O)n(C)n1
inactive: all assays above

CC=Cc1ccc2n(c1=O)C[C@@H]1[C@@H](CO)[C@H](C(=O)N3CCCCC3)N(Cc3ccccc3)[C@H]21 (mixture of isomers)
inactive: all assays above

Cc1ccc(S(=O)(=O)N2C[C@@H](O)COC[C@H]3O[C@H](CC(=O)NCc4ccc5c(c4)OCO5)CC[C@@H]32)cc1
inactive: all assays above

C[C@@H]1CN([C@@H](C)CO)C(=O)c2cc(N(C)C)ccc2O[C@@H]1CN(C)C(=O)Nc1ccc(C(F)(F)F)cc1
inactive: all assays above

C[C@H](CO)N1C[C@H](C)[C@H](CN(C)Cc2ccncc2)Oc2ccc(NC(=O)CCC(F)(F)F)cc2C1=O
inactive: all assays above

C[C@H]1CN([C@@H](C)CO)C(=O)c2cccc(NS(=O)(=O)c3cn(C)cn3)c2O[C@@H]1CN(C)CC1CCCCC1
inactive: all assays above

COCC(=O)N(C)C[C@@H]1Oc2ncc(C#CCC3CCCC3)cc2C(=O)N([C@@H](C)CO)C[C@H]1C
inactive: all assays above

CCCC#Cc1ccc2c(c1)O[C@@H](CN(C)C)[C@@H](C)CN([C@@H](C)CO)S2(=O)=O
inactive: all assays above

COc1ccccc1NC(=O)N[C@@H]1CC[C@@H](CCn2cc(C3(O)CCCC3)nn2)O[C@H]1CO
inactive: all assays above

CNC[C@@H]1OCCCC[C@H](C)Oc2ccc(NC(=O)NC(C)C)cc2C(=O)N([C@H](C)CO)C[C@H]1C
inactive: all assays above

CC(=O)c1cccc(NC(=S)NC2CCCCC2)c1
inactive: all assays above

C[C@@H]1CCCCO[C@H](CN(C)C(=O)c2ccncc2)[C@H](C)CN([C@H](C)CO)C(=O)c2cc(NC(=O)CCC(F)(F)F)ccc2O1
inactive: all assays above

CC(C)c1ccc(S(=O)(=O)N2CCN(CC(=O)Nc3ccc4c(c3)OCO4)CC2)cc1
inactive: all assays above

C[C@H]1CN([C@@H](C)CO)C(=O)c2cc(NS(=O)(=O)c3ccc(F)cc3)ccc2O[C@@H]1CN(C)S(=O)(=O)c1ccccc1
inactive: all assays above
